TDP1 cell CPT – qHTS for Inhibitors of human tyrosyl-DNA phosphodiesterase 1 (TDP1): qHTS in cells in presence of CPT; chicken DT40 Tdp1-/-;hTDP1 cells + 20 nM CPT, ATP luminescence, 48 h; Potency, µM (series often up to 46.2 µM), inactives show at the top dose activity change, negative = growth inhibition, actives largely listed as inhibitors; 420,000 compounds, 12% hits; AID 686979, 2013; further: nearly all actives have a fitted effect of over 55% in size
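Chicken DT40 Tdp1-/- cells stably complemented with human TDP1 were seeded at 400 cells/well in medium containing 20 nM camptothecin, exposed to pin-transferred compounds, and grown at 37 °C for at least 48 hr. Viability was read as ATP luminescence.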
ELG1 DNA repair – qHTS screen for small molecules that inhibit ELG1-dependent DNA repair in human embryonic kidney (HEK293T) cells expressing luciferase-tagged ELG1; 330,000 compounds, 2.3% hits; AID 504467, 2011; Potency, µM (series often up to 46.1 µM), without a hit: top-dose activity change, negative = inhibition, actives largely listed as inhibitors; HEK293T ELG1-luciferase reporter, luminescence, 16 h; DNA damage induced by 5-fluorouridine; further: nearly all actives have a fitted effect of over 55% in size
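5-Fluorouridine DNA damage + compound/DMSO, 2,000 cells/well, 16 h, 37 °C/5% CO2. ONE-Glo, 30 min RT, luminescence. Readout = decrease in reporter signal.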
12-LOX inh – Primary qHTS assay for inhibitors of human arachidonate 12S-lipoxygenase (ALOX12): Round 2; Polyunsaturated fatty acid lipoxygenase ALOX12 (Homo sapiens), P18054; purified 12hLO, xylenol orange hydroperoxide absorbance; Potency, µM (series often up to 108 µM), for inactives: at the top dose activity change, negative = inhibition, most hits filed as inhibitors; 580,000 compounds, 1.1% hits
Target sequence (P18054 whole entry, looked up): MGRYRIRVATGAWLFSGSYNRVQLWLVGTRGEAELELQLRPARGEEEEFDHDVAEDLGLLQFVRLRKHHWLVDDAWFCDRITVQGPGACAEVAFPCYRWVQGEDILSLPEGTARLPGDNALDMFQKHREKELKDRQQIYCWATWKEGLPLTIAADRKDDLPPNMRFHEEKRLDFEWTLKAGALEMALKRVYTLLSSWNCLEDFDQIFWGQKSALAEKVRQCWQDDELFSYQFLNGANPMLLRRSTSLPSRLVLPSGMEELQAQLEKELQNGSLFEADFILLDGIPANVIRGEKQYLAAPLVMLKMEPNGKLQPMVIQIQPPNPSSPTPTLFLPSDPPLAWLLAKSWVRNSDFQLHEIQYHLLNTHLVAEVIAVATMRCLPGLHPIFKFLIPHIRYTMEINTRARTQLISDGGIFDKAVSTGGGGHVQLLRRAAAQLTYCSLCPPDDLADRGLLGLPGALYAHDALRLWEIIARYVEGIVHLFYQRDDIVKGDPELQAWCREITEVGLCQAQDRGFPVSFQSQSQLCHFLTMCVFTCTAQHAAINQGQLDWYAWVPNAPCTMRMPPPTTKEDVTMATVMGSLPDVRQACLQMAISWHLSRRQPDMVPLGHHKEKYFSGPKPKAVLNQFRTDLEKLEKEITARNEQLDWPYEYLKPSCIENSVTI
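Purified human 12hLO at 150 nM in 25 mM Hepes, 0.01% Triton X-100, pH 7.0, preincubated 15 min at room temperature with compound. Reaction started with 40 uM arachidonic acid, 30 min at room temperature. Hydroperoxide measured by Fe-xylenol orange, 573/405 nm absorbance ratio.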
RORgamma inh – qHTS for inhibitors of ROR gamma transcriptional activity; Drosophila S2 Gal4-RORgamma UAS-luciferase reporter, 20 h; Nuclear receptor ROR-gamma (Mus musculus), P51450; 310,000 compounds, 5.4% hits; Potency, µM (top dose mostly 53.6 µM), inactives show top-dose activity change, negative = inhibition, hits mostly inhibitors; further: nearly all actives have a fitted effect of over 60% in size
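Luminescence from a UAS-regulated Photinus luciferase reporter in stably transfected Drosophila Schneider cells is measured; decreased signal marks ROR gamma inhibition. Fusion expression is induced by 700 uM copper sulfate for 20 hr.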
DT40 TDP1 no CPT – qHTS for Inhibitors of human tyrosyl-DNA phosphodiesterase 1 (TDP1): qHTS in cells in absence of CPT. DT40 Tdp1-/- hTDP1 cells, no CPT, ATP luminescence, 48 h. Potency, µM (series often up to 46.2 µM), for inactives: at the highest dose activity change, negative = growth inhibition, most hits filed as inhibitors. 420,000 compounds, 15% hits; further: nearly all actives have a fitted effect of over 55% in size
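Stably hTDP1-transfected Tdp1-null chicken DT40 cells were treated with library compounds minus camptothecin and grown for at least 48 hr at 37 °C, after which cellular ATP was quantified by luminescence.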
VP16 counter – VP16 counterscreen qHTS for inhibitors of ROR gamma transcriptional activity. Drosophila S2 Gal4-VP16 UAS-luciferase, luminescence, 20 h. Potency, µM (titrated, usually from 53.6 µM), without a hit: top-dose activity, negative = inhibition, hits mostly inhibitors. 310,000 compounds, 3.5% hits. AID 2546, 2010;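 further: Gal4-VP16 expression switched on by copper sulfate through the metallothionein promoter; nearly all actives have a fitted effect of over 50% in size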
* hit, by the source's call; ? = inconclusive; . = not tested or not shown; [ ] = dose if it differs, or a comment. Hits are enriched below; roughly 15% of the tested compounds scored in any of these assays. The call rests on the fitted dose curve; in most records, active means well fitted curve in the direction sought with a large enough effect; inconclusive means small, poorly fitted or top-dose-only effect, or another doubt; inactive means no such curve, though single readings can be large; an effect the other way counts as inactive or inconclusive. On the % scale 0 is the no-effect control and ±100 the full control effect; potency means the concentration at half of the fitted maximal effect.

SMILES | TDP1 cell CPT | ELG1 DNA repair | 12-LOX inh | RORgamma inh | DT40 TDP1 no CPT | VP16 counter
CSc1ncnc2c1ncn2CCCN1CCN(c2ccccn2)CC1 | ? | . | -2.0% | . | 16.4µM* | .
CCOc1ccc2c(c1)C(=NNC(=O)c1ccncc1)c1cc(OCC)ccc1-2 | 3.66µM* | ? | 12.9% | 1.12µM* | 5.17µM* | 0.891µM*
CCN(CC)C(=O)COc1ccc(-c2nnc(Nc3ccc(OC)c(C(=O)NC)c3)c3ccccc23)cc1 | ? | -21.4% | ? | 5.6% | 20.6µM* | 1.2%
O=C(CC1CCOC2(CCN(S(=O)(=O)Cc3ccccc3)CC2)C1)N1CCOCC1 (configuration not stated) | . | . | 0.0% | . | . | .
CN(C)S(=O)(=O)c1ccc(C(=O)Nc2nnc(SCC(=O)N3CCOCC3)s2)cc1 | -11.8% | . | -18.3% | . | -7.2% | .
Cn1cccc1CN1CCCC2(CC(Cc3ccccc3)=NO2)C1 (configuration not stated) | . | . | 6.2%[176 µM] | . | . | .
COc1cc(OC)c2c(C)cc(=O)oc2c1C(CCN1CCN(c2ccccc2)CC1)c1ccc2c(c1)OCO2 (configuration not stated) | 5.17µM* | ? | 122.0% | 9.3% | 20.6µM* | 3.1%
Cc1cc(C)nc(NC(=S)Nc2ccc(Br)cc2Cl)c1 | 6.51µM* | 12.6% | -1.8% | 0.562µM* | 6.51µM* | ?
CC1(C)CC(=O)C2=C(C1)N1C(=C(C#N)C2c2ccccc2Cl)N=C(N)c2ccccc21 (configuration not stated) | ? | -14.5% | 262.4% | ? | ? | 2.7%
CC(C)(C)c1ccc(CN2CCN(C(c3ccccc3)c3ccc(Cl)cc3)CC2)cc1 (configuration not stated) | 13.3µM* | . | . | . | 23.7µM* | .
C/C(Cn1cnc([N+](=O)[O-])n1)=N\NC(=O)c1ccccc1F | -24.0% | . | 0.0% | . | 3.2% | .
CC1=NN(C(N)=S)C(=O)C1N=Nc1cccc(C(=O)O)c1 (configuration not stated) | 27.9% | -16.3% | -38.1% | 11.2µM* | 16.9% | ?
O=C(O)C1(c2cccc(Cl)c2)CC1 | . | . | 13.2% | . | . | .
O=C(COC(=O)c1n[nH]c2ccccc12)Nc1ccc(S(=O)(=O)N2CCCC2)cc1 | 23.1µM* | ? | -3.0% | -42.2% | 20.6µM* | 10µM*
Nc1nc(CN2CCN(c3ccccn3)CC2)nc(Nc2ccc(Cl)cc2)n1 | ? | ? | -22.6% | 24.1% | 6.51µM* | -15.9%
Nc1nc(=S)[nH]c2c1C1(CCCC1)Cc1ccccc1-2 | ? | -14.6% | ? | 6.31µM* | ? | 8.91µM*
CCC(C(=O)OC)n1nnc2sc(-c3ccccc3)cc2c1=O (configuration not stated) | ? | . | -21.1% | . | 14.6µM* | .
O=C(CSc1nnc2ccc(-c3ccccn3)nn12)N1CCN(c2ccccc2)CC1 | . | . | -20.6% | . | . | .
CNc1nc(Oc2cccc(NC(C)=O)c2)c2sccc2n1 | ? | . | -5.5% | . | -12.7% | .
O=C(NCC(=O)N1CCN(S(=O)(=O)c2c(Cl)cccc2Cl)CC1)NCc1ccccc1 | . | . | 41.6% | . | . | .
COC(=O)CNC(=O)c1ccc(CNC(=O)OC(C)(C)C)cc1 | . | . | 20.3% | . | . | .
CCOC(=O)N1CCN(C2=C(NS(=O)(=O)c3ccc(Br)cc3)C(=O)c3ccccc3C2=O)CC1 | 11.6µM* | . | ? | . | 16.4µM* | .
Cc1ccc(-c2nnc(Nc3ccc(CC(N)=O)cc3)c3ccccc23)cc1S(=O)(=O)NCCO | -5.3% | 0.5% | ? | -10.8% | 12.4% | -0.1%
CCN1c2cc(C(=O)Nc3ccc(F)cc3F)ccc2C(=O)N2CCCCCC21 (configuration not stated) | . | . | 5.5% | . | . | .
Cc1cc(C)n2nc3nc(N4CCCCC4)nc(-c4ccco4)c3c2n1 | 14.6µM* | ? | . | -1.0% | 20.6µM* | -13.3%
SMILES | TDP1 cell CPT | ELG1 DNA repair | 12-LOX inh | RORgamma inh | DT40 TDP1 no CPT | VP16 counter
COc1cccc(S(=O)(=O)N2CCC3(CC2)C(=O)NN=C3c2ccccn2)c1 | . | . | 44.8% | . | . | .
COc1cc(S(=O)(=O)Nc2ccc(S(C)(=O)=O)cc2)ccc1NC(C)=O | . | . | 50.7% | . | . | .
CCC1CCC/C1=N\NC(=O)c1ccncc1 (configuration not stated) | . | . | 6.0% | . | . | .
COc1ccccc1CNC(=O)Cn1c(=O)oc2cc(S(=O)(=O)N3CCCC3)ccc21 | 13µM* | -10.9% | -2.5% | 38.2% | 29.1µM* | -8.4%
O=C(Nc1nnc(CCc2ccccc2)s1)c1cc(=O)[nH]c2ccccc12 | . | . | -13.2% | . | . | .
NNc1cccc(S(=O)(=O)c2cccc(NN)c2)c1 | . | . | 11.2µM* | . | . | .
Cn1c(Cn2cccn2)nnc1C1CC(NC(=O)c2cc(C#N)c[nH]2)C1 (configuration not stated) | . | . | 11.2% | . | . | .
CCCCOc1ccc(NC2=NC3(CCCCC3)N=C(N)N2)cc1 | 5.17µM* | -14.6% | ? | 21.2% | 2.59µM* | -6.6%
CCOc1ccc(C(=O)N2CCC(NS(=O)(=O)c3cccs3)CC2)cc1 | . | . | -1.3% | . | . | .
Cc1ccccc1NC(=O)CSc1cn(CC(=O)N(C(C)C)C(C)C)c2ccccc12 | ? | . | -0.3% | . | 14.6µM* | .
CCOc1cc(C#N)c(NC(=O)c2ccc3c(c2)OCO3)cc1OCC | . | . | 3.7% | . | . | .
O=C1NCCCCCCN(C(=O)c2ccco2)[C@H]2C[C@H](C(=O)N3CCc4ccccc4C3)C[C@@H]12 | . | . | 24.8% | . | . | .
Nc1nc(CN2CCN(C(=O)c3ccc(F)cc3)CC2)nc2ccccc12 | . | . | 91.0% | . | . | .
CN(Cc1ccccc1)C(=O)COc1ccccc1Cl | -7.8% | -3.5% | -1.9% | 32.0% | ? | 22.0%
CN(CC(=O)Nc1ccc(N2CCOCC2)cc1)C(=O)CSc1ccc(Br)cc1 | ? | 12.3% | 456.9% | 20.6% | 14.6µM* | 4.3%
Cc1ccc(CC(=O)N(C)CC(=O)Nc2ccc(N3CCOCC3)cc2)cc1C | 13µM* | ? | -11.4% | . | -20.1% | .
CCCCSc1nnc(NC(=O)c2cc(=O)c3ccccc3o2)s1 | . | . | 0.5% | . | . | .
CN(C(=O)c1cc(C2CC2)nc2ccccc12)c1ccccc1 | . | . | -7.6% | . | . | .

High-throughput results as filed in PubChem.
